Source: PubChem BioAssay (NCI)
Several values for one entry are separate records, joined by “and”; a condition that tells them apart may be missing. Identical values can stand only once. The panel holds about 83,000 compounds, 20% with a hit somewhere; the sample as a whole holds those more often.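 In brief: 96-well plates, 48 h treatment, single concentration, percent growth endpoint.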 Activity calls are given as the source filed them. How the source made its calls: active means growth percent below 10; inactive means the rest.

Key:
Experiment in all cases: NCI-60 one-dose screen, 48 h (100 = growth as untreated, 0 = no growth, -100 = all killed)
Settings in all cases: 10 µM unless noted
HT29 colon = system: HT29 colon
SNB-75 CNS = system: SNB-75 CNS
SNB-19 CNS = system: SNB-19 CNS
U251 CNS = system: U251 CNS
PC-3 prostate = system: PC-3 prostate
SK-MEL-5 melanoma = system: SK-MEL-5 melanoma
UACC-62 melanoma = system: UACC-62 melanoma
LOX IMVI melanoma = system: LOX IMVI melanoma
SK-MEL-28 melanoma = system: SK-MEL-28 melanoma

SMILES | growth (HT29 colon) | growth (SNB-75 CNS) | growth (SNB-19 CNS) | growth (U251 CNS) | growth (PC-3 prostate) | growth (SK-MEL-5 melanoma) | growth (UACC-62 melanoma) | growth (LOX IMVI melanoma) | growth (SK-MEL-28 melanoma)
O=[P+](O)c1cccnc1 | 93.7% (inactive) | 94.3% (inactive) | 106% (inactive) | 99.6% (inactive) | 96.7% (inactive) | 102% (inactive) | 103% (inactive) | 98.1% (inactive) | 106% (inactive)
C=CC[PH+](c1ccccc1)c1ccccc1.C=CC[PH+](c1ccccc1)c1ccccc1.[Pt+2].[S-]c1nc2ccccc2[nH]1.[S-]c1nc2ccccc2[nH]1 | -30.4% (active) | -64.5% (active) | – | -83% (active) | 9.47% (active) | -94.9% (active) | -48.9% (active) | -95% (active) | -47.1% (active)
CN(C)[C@@H]1C(=O)C(C(N)=O)=C(O)[C@@]2(O)C(=O)C3=C(O)c4c(O)ccc(Cl)c4[C@@](C)(O)[C@H]3C[C@@H]12 | 85.2% (inactive) and 109% (inactive) | 87.2% (inactive) and 84.1% (inactive) | 98.4% (inactive) and 97.9% (inactive) | 89.9% (inactive) and 103% (inactive) | 81.6% (inactive) | 98.9% (inactive) and 100% (inactive) | 72.9% (inactive) and 89.5% (inactive) | 86% (inactive) and 95.6% (inactive) | 109% (inactive) and 112% (inactive)
C#Cc1cccc(Nc2nc(Cl)nc3cc(NC(=O)CF)ccc23)c1 | 16.1% (inactive) | 61.2% (inactive) | – | 79.3% (inactive) | 57.8% (inactive) | 37.3% (inactive) | 72.9% (inactive) | 65.2% (inactive) | 73.2% (inactive)
NNC(=S)N/N=C(\C(=O)Nc1cccc(O)c1)C1C(=O)NC(=S)NC1=O | – | – | – | – | – | – | 90.4% [100 µM] (inactive) and 91% [100 µM] (inactive) | – | –
CC12CCC3C4CCC(=O)C=C4CCC3C1CC1CC(=O)OC12 (stereo not given) | 90.9% (inactive) | 92.3% (inactive) | – | 97.1% (inactive) | – | 99.2% (inactive) | 97.2% (inactive) | 90.7% (inactive) | 108% (inactive)
Oc1cc(N2CC2)c(O)cc1N1CC1 | 1.49% (active) | – | 26.8% (inactive) | -2.16% (active) | 25% (inactive) | -95% (active) | -67.2% (active) | 1.44% (active) | -50.9% (active)
Cc1ccccc1-n1c(/C=C\c2ccccn2)nc2ccccc2c1=O | 79.7% (inactive) | 44.9% (inactive) | 87.9% (inactive) | – | 56.5% (inactive) | 73.7% (inactive) | 64.5% (inactive) | – | 83.2% (inactive)
N#CCC(=O)c1ccccc1 | 110% (inactive) | 84.3% (inactive) | 111% (inactive) | 101% (inactive) | 95.2% (inactive) | 104% (inactive) | 107% (inactive) | 103% (inactive) | 114% (inactive)
COC(=O)C12C3C4C1C1C2C3C41NC(=O)c1csc([C@@H](C[C@H](C(C)C)N(C)C(=O)[C@@H](NC(=O)[C@H]2CCCCN2C)C2CC2)OC(C)=O)n1 (stereo not given in full) | – | 45.3% (inactive) | 39.7% (inactive) | 10.8% (inactive) | 23.5% (inactive) | -14.7% (active) | 48% (inactive) | 16.3% (inactive) | 57.8% (inactive)
CC[C@@H](C)C(=O)O[C@H]1[C@H](O)[C@H]2[C@@H](CN3C[C@@H](C)CC[C@H]3[C@@]2(C)O)[C@@H]2C[C@]34O[C@]5(O)[C@@H](OC(=O)[C@@](C)(O)CC)CC[C@@]3(C)[C@@H]5[C@@H](OC(C)=O)[C@@H](OC(C)=O)[C@H]4[C@@]21O | – | 79.8% (inactive) | 100% (inactive) | 91.8% (inactive) | 75.8% (inactive) | 86.6% (inactive) | 96.1% (inactive) | 92.8% (inactive) | 105% (inactive)
CSc1cc(/C=C(\C)[C@@H]2C[C@@H]3O[C@]3(C)CCC[C@H](C)[C@H](O)[C@@H](C)C(=O)C(C)(C)[C@@H](O)CC(=O)O2)n(CCNC(=O)OC(C)(C)C)n1 | – | 43.9% (inactive) | 70.4% (inactive) | 67.2% (inactive) | 39% (inactive) | 38.4% (inactive) | 43.8% (inactive) | 51.1% (inactive) | 79% (inactive)
CC[C@H](C)[C@H]1O[C@]2(C=C[C@@H]1C)C[C@@H]1C[C@@H](C/C=C(\C)[C@@H](O[C@H]3C[C@H](OC)[C@@H](O[C@H]4C[C@H](OC)[C@@H](NC)[C@H](C)O4)[C@H](C)O3)[C@@H](C)/C=C/C=C3\CO[C@@H]4[C@H](O)C(C)=C[C@@H](C(=O)O1)[C@]34O)O2 | – | -72.7% (active) | – | -88.7% (active) | -16.2% (active) | -95.5% (active) | -53.1% (active) | -92.3% (active) | -79.2% (active)
O=C(CBr)OCCOC(=O)CBr | 92.5% (inactive) | 91.2% (inactive) | 104% (inactive) | 87.4% (inactive) | 84.1% (inactive) | 99.3% (inactive) | 81.4% (inactive) | 37.1% (inactive) | 79.5% (inactive)
CCCC[C@@H]1CCN2C[C@@H](O)[C@@H](O)[C@@H]2[C@H]1O | – | – | – | – | – | – | 111% [100 µM] (inactive) and 89.9% [100 µM] (inactive) | – | –
Cc1cc(Br)c([N+](=O)[O-])cc1[N+](=O)[O-] | 103% (inactive) | 108% (inactive) | 103% (inactive) | 103% (inactive) | 91.4% (inactive) | 100% (inactive) | 102% (inactive) | 19.7% (inactive) | 116% (inactive)
CCCCCCCCCCCCCCCC[N+](C)(C)C | -64% (active) and -42.4% (active) | -77.5% (active) and -23.3% (active) | -71.2% (active) and -40.6% (active) | -75.5% (active) and -94.2% (active) | – | -94.6% (active) and -73.7% (active) | -63% (active) and 25.6% (inactive) | -71.6% (active) and -73.9% (active) | -74.7% (active) and 25.6% (inactive)
CC[C@H](C)[C@H](NC(=O)[C@H]1CCCCN1C)C(=O)N(C)[C@H](C(=O)NC12CC(C(=O)N[C@@H](Cc3ccccc3)C[C@H](C)C(=O)OC)(C1)C2)C(C)C | 87.3% (inactive) | 92.7% (inactive) | 100% (inactive) | 96.7% (inactive) | – | 101% (inactive) | 102% (inactive) | 92.1% (inactive) | 110% (inactive)
CC[C@H](C)[C@H](NC(=O)[C@H]1CCCCN1C)C(=O)N(C)[C@H](C[C@@H](OC(C)=O)c1nc(C(=O)NC23C4C5C2C2C3C4C52C(=O)OC)cs1)C(C)C (stereo not given in full) | -5.46% (active) | 22.9% (inactive) | 28.1% (inactive) | 10.8% (inactive) | 23.5% (inactive) | -56.9% (active) | 43.8% (inactive) | 7.09% (active) | 59.1% (inactive)
CC[C@H](C)[C@H](NC(=O)[C@H]1CCCCN1C)C(=O)N(C)[C@H](CCc1nc(C(=O)N[C@@H](Cc2ccccc2)C[C@H](C)C(=O)O)cs1)C(C)C | -3.57% (active) | 28.3% (inactive) | 39.5% (inactive) | 7.98% (active) | 29.1% (inactive) | 5.59% (active) | 52.2% (inactive) | 15.2% (inactive) | 59.4% (inactive)
